The record followed here is PubChem BioAssay (NCATS).

The target of test [1] is Lysosomal acid glucosylceramidase (Homo sapiens) (UniProt P04062). The test is described as follows: Glucocerebrosidase-p2 (AID 348; in the data active means potency below about 10 µM; further: potency means the concentration at half of the fitted maximal effect). The settings on record: purified GBA, blue fluorogenic substrate, 40 min. An outline of the steps:
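Normal human glucocerebrosidase (0.2 nM) with blue fluorogenic substrate (80 uM final) in citrate/phosphate pH 5.9 with 10mM sodium taurocholate, 0.01% tween-20; 40 min RT, NaOH/glycine stop; fluorescence Ex 365/Em 440; AC50 from a titration from 0.6 nM upwards.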

Test [2] is described as follows: AP1 Signaling Pathway (AID 357; active means well fitted curve in either direction with a large enough effect, not every such curve was filed as active; further: on the % scale 0 is the no-effect control and ±100 the full control effect). The following applies: ME-180 AP-1-bla reporter, EGF-induced, beta-lactamase ratio, 5 h; at 7.69 µM (top of the series) unless noted. A digest of the protocol: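 Cells are seeded overnight, exposed to compound titrations and an EC50 level of EGF for 5 hours at 37 °C, then loaded with CCF4 dye for 2.5 hours. Beta-lactamase activity under the AP-1 element is read as a blue/green ratio.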

A short description of test [3]: NFAT Signaling Pathway (AID 444; active means well fitted curve in either direction with a large enough effect, not every such curve was filed as active;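 further: carbachol stimulus at about its EC50 of 1 µM final; on the % scale 0 is the no-effect control and ±100 the full control effect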). The following applies: Jurkat NFAT-bla M1, carbachol, beta-lactamase ratio, 5 h; at 7.69 µM (top of the series) unless noted. A digest of the protocol: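 Read-out: CCF4 FRET ratio (460 nm/530 nm) after 1 h RT dye loading, used for %activity and AC50 from titration series. Cells: Jurkat NFAT-β-lactamase/M1 line, treated with compound plus 1 uM carbachol for 5 h, 37 °C.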

Test [4] deals with Glucocorticoid receptor (Homo sapiens) (UniProt P04150). The test can be described thus: GR-GFP Redistribution (AID 450;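 active means compounds whose dose series gives a full or clear partial fitted curve of increased nuclear translocation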; further: potency means the concentration at half of the fitted maximal effect). The settings on record: U2OS GR-GFP nuclear translocation, laser cytometry, 2 h.
Glucocorticoid receptor (Homo sapiens), sequence (P04150 whole entry, looked up, the tested form may be a part): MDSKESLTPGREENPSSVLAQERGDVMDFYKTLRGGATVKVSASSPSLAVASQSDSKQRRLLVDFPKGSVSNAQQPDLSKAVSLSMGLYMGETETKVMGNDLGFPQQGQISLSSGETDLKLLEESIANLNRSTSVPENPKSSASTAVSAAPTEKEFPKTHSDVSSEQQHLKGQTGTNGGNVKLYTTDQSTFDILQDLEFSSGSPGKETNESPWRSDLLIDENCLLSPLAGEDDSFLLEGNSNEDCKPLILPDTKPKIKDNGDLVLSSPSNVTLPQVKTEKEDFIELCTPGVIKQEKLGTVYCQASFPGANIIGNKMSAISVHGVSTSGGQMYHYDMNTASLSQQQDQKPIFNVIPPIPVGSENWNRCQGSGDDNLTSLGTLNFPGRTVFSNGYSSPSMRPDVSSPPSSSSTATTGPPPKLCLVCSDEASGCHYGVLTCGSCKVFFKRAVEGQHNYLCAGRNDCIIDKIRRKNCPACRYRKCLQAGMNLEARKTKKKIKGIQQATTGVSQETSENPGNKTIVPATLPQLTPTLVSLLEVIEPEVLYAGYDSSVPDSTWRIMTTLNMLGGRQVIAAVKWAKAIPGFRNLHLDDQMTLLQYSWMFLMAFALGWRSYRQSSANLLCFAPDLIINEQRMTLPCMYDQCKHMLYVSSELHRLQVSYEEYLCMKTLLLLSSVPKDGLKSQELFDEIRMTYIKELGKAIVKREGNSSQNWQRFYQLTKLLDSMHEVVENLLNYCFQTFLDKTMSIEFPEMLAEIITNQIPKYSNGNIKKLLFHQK
Test [5] has the same target. The test can be described thus: GR-EFC Redistribution (AID 451; calls by dose curve; further: potency means the concentration at half of the fitted maximal effect). The following applies: CHO-K1 GR-EFC translocation, beta-gal luminescence, 2 h. An outline of the steps: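 Translocation of GR-ED fusion to nuclear EA restores b-gal, read by luminescence after 1 h room-temperature detection. Engineered CHO-K1 biosensor cells, 1,000/well, exposed 2 h at 37 C to titrations up to 46 uM final.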

The target of test [6] is Mitogen-activated protein kinase 10 (Mus musculus) (UniProt Q61831). The test is described as follows: JNK3 AlphaScreen Assay (AID 530; active means well fitted curve in either direction with a large enough effect, not every such curve was filed as active;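 further: kinase came from lysate of stimulated human HepG2 cells; signal reports phosphorylation of biotinylated GST-cJun 1-79 at Ser73 with 10 µM ATP; on the % scale 0 is the no-effect control and ±100 the full control effect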). The settings on record: JNK3 lysate, c-Jun phosphorylation; series mostly up to 57.1 µM. A digest of the protocol:
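qHTS titrations with 15 min compound pre-incubation before adding ATP (10 uM final). Read-out: AlphaScreen of Ser73-phosphorylated biotin-GST-cJun using HepG2 lysate JNK3 activated by IL-1β and TNFα.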
A general note: Bead proximity is the source of the signal in Alpha formats.

Test [7] addresses 3',5'-cyclic-AMP phosphodiesterase 4B (Homo sapiens) (UniProt Q07343). The test is described as follows: qHTS Assay for Inhibitors of PDE-IV (AID 607; active means well fitted activation curve with a large enough effect in the main read-out, with a control signal flat, not every such curve was filed as active; further: % of control where 0% means no effect). The settings on record: HEK293 ACTOne CNG channel cells, membrane potential fluorescence; series mostly up to 22.9 µM. An outline of the steps:
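The readout is membrane depolarisation from a cAMP-sensing CNG channel, detected with a potential dye at ex 535/em 590. Cells were HEK293-derived (endogenous PDE-IV) at 1000 cells/well, titrated up to 22.9 uM final.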
In general terms: Quantitative high-throughput screening tests each substance at several concentrations.

Test [8] addresses Dual specificity protein kinase CLK4 (Homo sapiens) (UniProt Q9HAZ1). The test is described as follows: qHTS Assay for Inhibitors of CDC-like Kinase 4 (Kinase-Glo Assay) (AID 1770). Further: on the % scale 0 is the no-effect control and ±100 the full control effect; nearly all actives have a fitted effect of over 65% in size. The settings on record: recombinant Clk4, Kinase-Glo ATP depletion luminescence; series mostly up to 66.7 µM. An outline of the steps: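 Readout: Kinase-Glo luminescence from ATP left after a 4.5 h room-temperature reaction of 25 nM Clk4 with 100 uM RS peptide and 1 uM ATP (final). Buffer: 25 mM Tris pH 7.5, 10 mM MgCl2.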

For test [9] the target is unchanged. The test can be described thus: qHTS Assay for Inhibitors of CDC-like Kinase 4 (ADP-Glo Assay) (AID 1771). Further: on the % scale 0 is the no-effect control and ±100 the full control effect; nearly all actives have a fitted effect of over 70% in size. The settings on record: recombinant CLK4, ADP-Glo luminescence; series mostly up to 80 µM. A digest of the protocol:
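Compounds are pin-transferred onto substrate mix (100 uM RS peptide, 1 uM ATP), then 25 nM Clk4 is added. After 1 hr at room temperature, ADP-Glo reagent runs 45 min, detection reagent 30 min, then luminescence is read.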

For test [10] the target is unchanged. The test can be described thus: qHTS Assay for Inhibitors of CDC-like Kinase 4 (ADP-FP Assay) (AID 1795).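 Further: recombinant human CLK4 phosphorylating RS repeat peptide at 1 µM ATP; on the % scale 0 is the no-effect control and ±100 the full control effect; nearly all actives have a fitted effect of over 60% in size.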 The settings on record: Transcreener ADP fluorescence polarization; series mostly up to 50 µM. An outline of the steps: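 FP readout: Orange Transcreener ADP2 tracer (4 nM) plus ADP antibody, read after 30 min at room temperature. Kinase step: 6.25 nM Clk4, 100 uM RS peptide, 1 uM ATP, pH 7.5, 1 h.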

Test [11] has as its target Ubiquitin carboxyl-terminal hydrolase 1 (Homo sapiens) (UniProt O94782). The test is described as follows: Inhibitors of USP1/UAF1: Pilot qHTS (AID 504865).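 Further: rhodamine fluorescence freed from ubiquitin-rhodamine substrate followed over time; top concentration of the series differs between compounds; on the % scale 0 is the no-effect control and ±100 the full control effect; nearly all actives have a fitted effect of over 35% in size.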 The settings on record: purified USP1/UAF1, Ub-rhodamine cleavage fluorescence; series mostly up to 54.9 µM. An outline of the steps: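 1nM USP1/UAF1 + cpd, 15 min RT; start w/ Ub-Rho 150nM final; kinetic FL 480/540 nm, 6 reads q60 s. Buffer 50mM HEPES pH 7.8, 0.5mM EDTA, 1mM TCEP, 0.01% Tween-20, 0.1 mg/ml BSA.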

Test [12] in a line: Primary qHTS for small molecule stabilizers of the endoplasmic reticulum resident proteome: Secreted ER Calcium Modulated Protein (SERCaMP) assay (AID 1508630). Further: on the % scale 0 is the no-effect control and ±100 the full control effect. The settings on record: SH-SY5Y GLuc-SERCaMP (Gaussia luciferase released on ER calcium loss) secretion, thapsigargin, luminescence; series mostly up to 38.4 µM. An outline of the steps:
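The SH-SY5Y reporter protocol was run at 3 concentrations up to 38.3 uM (primary) or 11 concentrations (follow-up): 16 h compound, 100 nM thapsigargin for 4 h, then extracellular luciferase luminescence.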

Test [13] is described as follows: Stat Signaling Pathway (AID 446; active means well fitted curve in either direction with a large enough effect, not every such curve was filed as active). The following applies: ME-180 (cervical carcinoma) SIE beta-lactamase reporter, IL-6 stimulated, 5 h; at 7.69 µM (top of the series) unless noted. A digest of the protocol: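 Emission at 460 and 530 nm (excitation 405 nm) reports SIE-controlled beta-lactamase in ME-180 cells. Cells received compound with 40 pM IL-6 for 5 hrs at 37 C; data scaled between 300 pM IL-6 and 125 nM JAK-inhibitor controls.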

Test [14] addresses Cytochrome P450 3A4 (Homo sapiens) (UniProt P08684). The test can be described thus: qHTS Assay for Inhibitors and Substrates of Cytochrome P450 3A4 (AID 884). Further: potency means the concentration at half of the fitted maximal effect; nearly all actives have a fitted effect of over 50% in size. The following applies: recombinant CYP3A4, Luciferin-PPXE luminescence; series mostly up to 57.1 µM. An outline of the steps: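 Luminescent readout of luciferin produced by CYP3A4 (20 nM) dealkylation of Luciferin-PPXE, 25 uM (its KM). NADPH-driven reaction ran 60 min at RT after 10 min compound preincubation; data scaled to 57 uM ketoconazole as 100% inhibition.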

For test [15] the target is unchanged. The test is described as follows: qHTS Assay for Activators of Cytochrome P450 3A4 (AID 885). Further: nearly all actives have a fitted effect of over 65% in size. The following applies: recombinant CYP3A4, Luciferin-PPXE luminescence, 60 min; series mostly up to 57.1 µM. A digest of the protocol:
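Activators are scored by enhanced luminescence from CYP3A4 conversion of luciferin-PPXE (25uM, equal to KM) to luciferin, after 60 min at RT with an NADPH-regenerating system.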

A number with no mark means an inactive call. Inconclusive results are not listed. Activity calls are given as the source filed them. Unless noted, the call rests on the fitted dose curve; in most records, active means well fitted curve in the direction sought with a large enough effect; inconclusive means small, poorly fitted or top-dose-only effect, or another doubt; inactive means no such curve, though single readings can be large; an effect the other way counts as inactive or inconclusive.

Ubiquitin carboxyl-terminal hydrolase 1 (Homo sapiens), sequence (O94782 whole entry, looked up): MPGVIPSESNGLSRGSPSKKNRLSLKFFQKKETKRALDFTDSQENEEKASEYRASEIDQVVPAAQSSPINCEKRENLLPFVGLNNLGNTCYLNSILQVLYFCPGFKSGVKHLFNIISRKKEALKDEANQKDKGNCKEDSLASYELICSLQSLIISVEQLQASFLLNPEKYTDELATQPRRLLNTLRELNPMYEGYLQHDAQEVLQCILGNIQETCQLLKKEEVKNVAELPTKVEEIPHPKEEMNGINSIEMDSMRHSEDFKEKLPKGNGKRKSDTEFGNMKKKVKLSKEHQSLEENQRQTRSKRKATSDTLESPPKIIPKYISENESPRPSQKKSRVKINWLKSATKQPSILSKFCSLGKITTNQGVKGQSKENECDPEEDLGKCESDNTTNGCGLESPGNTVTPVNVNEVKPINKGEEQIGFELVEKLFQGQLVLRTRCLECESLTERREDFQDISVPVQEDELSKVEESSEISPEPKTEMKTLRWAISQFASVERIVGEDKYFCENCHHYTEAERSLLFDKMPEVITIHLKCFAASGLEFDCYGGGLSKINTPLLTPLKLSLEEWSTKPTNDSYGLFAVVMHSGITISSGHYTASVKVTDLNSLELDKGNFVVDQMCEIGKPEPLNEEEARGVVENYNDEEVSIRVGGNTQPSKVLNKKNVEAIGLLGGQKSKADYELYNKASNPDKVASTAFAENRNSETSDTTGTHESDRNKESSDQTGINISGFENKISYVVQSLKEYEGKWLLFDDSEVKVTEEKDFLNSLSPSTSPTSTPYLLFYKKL
Dual specificity protein kinase CLK4 (Homo sapiens), sequence (Q9HAZ1 whole entry, looked up): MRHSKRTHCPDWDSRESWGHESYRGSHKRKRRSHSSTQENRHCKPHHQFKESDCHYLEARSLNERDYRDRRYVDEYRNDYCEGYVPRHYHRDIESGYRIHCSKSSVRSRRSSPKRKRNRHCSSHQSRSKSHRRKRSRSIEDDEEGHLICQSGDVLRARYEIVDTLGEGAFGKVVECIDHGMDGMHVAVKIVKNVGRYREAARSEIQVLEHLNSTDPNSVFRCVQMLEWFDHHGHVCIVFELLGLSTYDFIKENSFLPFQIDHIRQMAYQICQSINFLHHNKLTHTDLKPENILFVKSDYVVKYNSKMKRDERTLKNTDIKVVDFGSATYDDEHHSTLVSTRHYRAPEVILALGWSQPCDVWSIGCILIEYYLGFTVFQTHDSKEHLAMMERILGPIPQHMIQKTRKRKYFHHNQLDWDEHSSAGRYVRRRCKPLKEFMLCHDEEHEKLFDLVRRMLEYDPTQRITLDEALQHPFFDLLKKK
Lysosomal acid glucosylceramidase (Homo sapiens), sequence (P04062 whole entry, looked up): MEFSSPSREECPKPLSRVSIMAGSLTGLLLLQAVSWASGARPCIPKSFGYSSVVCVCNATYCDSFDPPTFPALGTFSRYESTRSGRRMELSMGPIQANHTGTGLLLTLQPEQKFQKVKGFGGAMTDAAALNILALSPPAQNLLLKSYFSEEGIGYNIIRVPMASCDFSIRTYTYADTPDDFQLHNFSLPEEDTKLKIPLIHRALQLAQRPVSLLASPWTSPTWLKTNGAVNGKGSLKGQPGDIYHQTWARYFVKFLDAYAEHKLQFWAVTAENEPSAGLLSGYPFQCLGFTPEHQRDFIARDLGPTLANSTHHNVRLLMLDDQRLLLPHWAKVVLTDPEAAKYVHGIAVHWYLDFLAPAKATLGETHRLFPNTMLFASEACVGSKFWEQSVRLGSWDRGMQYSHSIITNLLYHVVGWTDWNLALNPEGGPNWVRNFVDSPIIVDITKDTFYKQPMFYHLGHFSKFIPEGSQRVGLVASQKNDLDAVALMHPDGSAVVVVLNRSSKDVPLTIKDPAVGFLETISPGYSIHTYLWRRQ
Cytochrome P450 3A4 (Homo sapiens), sequence (P08684 whole entry, looked up): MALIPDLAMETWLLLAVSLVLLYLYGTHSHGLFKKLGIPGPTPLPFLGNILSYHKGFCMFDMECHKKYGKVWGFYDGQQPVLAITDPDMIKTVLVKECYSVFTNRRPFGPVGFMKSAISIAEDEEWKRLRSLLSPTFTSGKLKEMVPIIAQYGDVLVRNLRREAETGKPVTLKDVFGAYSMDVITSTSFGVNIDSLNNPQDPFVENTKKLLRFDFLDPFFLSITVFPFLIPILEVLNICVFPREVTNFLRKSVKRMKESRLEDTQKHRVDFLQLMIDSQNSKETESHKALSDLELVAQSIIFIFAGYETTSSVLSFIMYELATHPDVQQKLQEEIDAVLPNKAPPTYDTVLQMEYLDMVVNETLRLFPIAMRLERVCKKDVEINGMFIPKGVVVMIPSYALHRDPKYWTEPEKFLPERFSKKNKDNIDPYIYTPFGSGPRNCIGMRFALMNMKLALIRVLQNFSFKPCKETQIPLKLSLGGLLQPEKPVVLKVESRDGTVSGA
3',5'-cyclic-AMP phosphodiesterase 4B (Homo sapiens), sequence (Q07343 whole entry, looked up): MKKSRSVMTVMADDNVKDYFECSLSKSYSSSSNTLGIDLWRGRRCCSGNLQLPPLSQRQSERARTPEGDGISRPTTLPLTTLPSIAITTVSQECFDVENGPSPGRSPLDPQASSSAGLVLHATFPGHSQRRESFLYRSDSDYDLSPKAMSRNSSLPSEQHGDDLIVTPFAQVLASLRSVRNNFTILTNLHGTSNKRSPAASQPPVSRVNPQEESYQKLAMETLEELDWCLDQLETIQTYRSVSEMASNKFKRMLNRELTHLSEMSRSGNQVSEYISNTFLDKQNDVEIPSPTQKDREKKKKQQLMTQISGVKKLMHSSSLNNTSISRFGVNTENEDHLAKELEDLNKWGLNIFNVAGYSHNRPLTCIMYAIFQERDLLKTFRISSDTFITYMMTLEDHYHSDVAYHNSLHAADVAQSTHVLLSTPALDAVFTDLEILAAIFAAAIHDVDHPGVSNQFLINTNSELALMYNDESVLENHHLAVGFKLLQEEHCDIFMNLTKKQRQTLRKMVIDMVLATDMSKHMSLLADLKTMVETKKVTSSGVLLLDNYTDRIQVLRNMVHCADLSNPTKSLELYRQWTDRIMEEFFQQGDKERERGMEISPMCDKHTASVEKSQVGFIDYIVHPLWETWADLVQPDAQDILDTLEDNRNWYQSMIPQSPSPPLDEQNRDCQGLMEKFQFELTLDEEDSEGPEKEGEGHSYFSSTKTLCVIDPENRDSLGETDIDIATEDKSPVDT

With `CN(C)c1ncc2nc(-c3cc(F)cc(F)c3)c(=O)n(C)c2n1`, the Potency is > 11.4 µM in [1], > 9.22 µM in test [4] and > 46 µM in test [5]. In addition, the activity change, negative = inhibition in [2] was 13.4%; in [3], 2.93%. In addition, the Potency entry in test [6], in test [7], in test [8], in [9], in test [10] and in [11] was “inactive” throughout. In [12], the outcome was inactive.

In the case of `Cc1cnc(CNc2ncncc2-c2cccc(NS(C)(=O)=O)c2)cn1`, the Potency in test [1] is > 11.4 µM; in test [4], > 46 µM; in [5], > 46 µM; in test [14], 3.16 µM (active). The activity change, negative = inhibition in test [2] was 3.85%; in [3], -0.565%. Further, in test [13], the activity, negative = inhibition is 13.1%. Further, the Potency result in test [6], in test [7], in [15], in test [8], in test [9] and in [10] was “inactive” each time. Further, in test [11], the Potency result is “inactive”. Besides, the outcome in test [12] was inactive.

In the case of `COc1ccccc1CNc1nc(-c2ccccc2OC)nc2ccccc12`, the Potency in test [1] was > 11.4 µM; in [4] it was > 46 µM; in test [5] it was > 46 µM. The results for the activity change, negative = inhibition in test [2] and in [3] were 6.17% and -24.7%, respectively. The activity, negative = inhibition in [13] was -10.4%. Further, the Potency result in test [6], in test [8], in [9] and in test [10] was “inactive” each time. Further, the outcome in [12] was inactive.

`O=c1c(-c2ccccc2)nc2cnc(Nc3ccccc3)nc2n1C[C@H]1CCCO1`: the Potency was > 11.4 µM in test [1], > 9.22 µM in test [4] and > 46 µM in test [5]. Further, the activity change, negative = inhibition in test [2] is 1.69%; in test [3], -14.2%. Moreover, in test [13], the activity, negative = inhibition is -4.27%. The Potency entry in [6], in test [7], in test [15], in test [8], in test [9] and in test [10] was “inactive” in each case. Also, the Potency result in [11] was “inactive”. Moreover, the outcome in test [12] was inactive.

In the case of `O=c1c(CCc2ccccc2)nc2cnc(N3CCOCC3)nc2n1C1CC1`, the figures for the Potency in test [1] and in [5] were > 11.4 µM and > 46 µM, respectively. For the same compound, the figures for the activity change, negative = inhibition in test [2] and in test [3] were -19.2% and 4.06%, respectively. Moreover, in [13], the activity, negative = inhibition is 3.71%. Moreover, the Potency result in [6], in [8], in test [9], in [10] and in [11] was “inactive” each time. Besides, the result in [12] was inactive.

Take `Cn1c(=O)c(CCc2ccccc2)nc2cnc(N3CCOCC3)nc21`: the figures for the Potency in test [1], in [4] and in test [5] were > 11.4 µM, > 9.22 µM and > 46 µM, respectively. Further, the activity change, negative = inhibition is -10.6% in [2] and 10.9% in [3]. Besides, the activity, negative = inhibition in [13] was 1.67%. The Potency entry in test [6], in test [7], in [8], in [9], in test [10] and in [11] was “inactive” in each case. For the same compound, the result in test [12] was inactive.

`CCNc1ncc2nc(-c3cc(F)cc(F)c3)c(=O)n(C3CC3)c2n1`: the values for the Potency in test [1] and in test [4] were > 11.4 µM and > 9.22 µM, respectively. Besides, the activity change, negative = inhibition in test [2] is 29.9%; in test [3] it was 23.3%. Moreover, the activity, negative = inhibition in test [13] is 28.9%. Moreover, the Potency entry in test [6], in test [7], in [8], in test [9], in test [10] and in [11] was “inactive” throughout. In test [12], the result was inactive.
